HT1080NT lethal = kills 2HG-producing HT-1080-NT fibrosarcoma cells; HT-1080-NT fibrosarcoma viability, CellTiter-Glo ATP luminescence, 48 h; Potency, µM (top dose mostly 46.1 µM), without a hit: at the highest dose activity, negative = less viability, hits mostly cytotoxic; 360,000 compounds, 1.6% hits; AID 686970;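 note: NT is the 2HG producing partner of a matched IDH1 knockdown line; potency is the fitted concentration of half-maximal effect; 0% = DMSO-treated cells and -100% = media-only wells without cells; nearly all actives have a fitted effect of over 55% in size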
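Viability of the 2HG-overproducing fibrosarcoma line after 48 hours of compound exposure at 37 degrees C was determined by luminescence with CellTiter-Glo, and concentration-effect curves were then fitted and categorized.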
TDP1 cell CPT = DT40-hTDP1 cell growth loss with CPT; chicken DT40 Tdp1-/-;hTDP1 cells + 20 nM CPT, ATP luminescence, 48 h; Potency, µM (highest dose often 46.2 µM), without a hit: at the highest dose activity change, negative = growth inhibition, actives largely listed as inhibitors; 420,000 compounds, 12% hits; AID 686979; note: potency is the fitted concentration of half-maximal effect; nearly all actives have a fitted effect of over 55% in size
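Chicken DT40 Tdp1-/- cells stably complemented with human TDP1 were seeded at 400 cells/well in medium containing 20 nM camptothecin, exposed to pin-transferred compounds, and grown at 37 °C for at least 48 hr. Viability was read as ATP luminescence.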
HT1080 IDH1KD tx = kills HT-1080 cells with IDH1 knockdown; 360,000 compounds, 2% hits; AID 686971; Potency, µM (top dose mostly 46.1 µM), inactives show top-dose activity, negative = toxicity, hits mostly cytotoxic; HT-1080 IDH1 knockdown viability, ATP luminescence, 48 h;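 note: potency is the fitted concentration of half-maximal effect; 0% = DMSO wells and -100% = cell-free medium wells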
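Cytotoxicity counter-line: IDH1KD HT-1080, 48 h, CellTiter-Glo. Curves classed by r2, magnitude and activity.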
TDP1 cell noCPT = qHTS for Inhibitors of human tyrosyl-DNA phosphodiesterase 1 (TDP1): qHTS in cells in absence of CPT; Potency, µM (top dose mostly 46.2 µM), inactives show at the top dose activity change, negative = growth inhibition, actives largely listed as inhibitors; 420,000 compounds, 15% hits; DT40 Tdp1-/- hTDP1 cells, no CPT, ATP luminescence, 48 h; AID 686978, 2013; note: potency is the fitted concentration of half-maximal effect; nearly all actives have a fitted effect of over 55% in size
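No-CPT arm: Tdp1-/-;hTDP1 DT40 cells (400/well) plus compounds, incubated ≥48 hr at 37 °C. Readout CellTiter-Glo luminescence.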
IL1B secr inh = inhibitors of inflammasome signaling (IL-1 beta secretion) | THP-1 LPS/ATP IL-1B secretion, AlphaLISA, 16 h; hits give low values | activity change, % at 57.5 µM | 360,000 compounds, 4.7% hits | AID 743279; in the data active = activity change below about -50%; inconclusive = mostly about -30% to -49%
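Secreted IL-1B measured by AlphaLISA bead assay after 16 h compound exposure of THP-1 cells; compounds (final up to 57.5 uM) added 1 h before LPS (250 ng/mL) and ATP (1.25 mM) stimulation; lower signal means less secretion.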
* = called active by the depositor; ? = inconclusive; . = no result given; [ ] = dose if it differs, or a comment. An excerpt weighted towards active compounds, which were near 19% of everything screened. Unless noted, calls come from the whole dose curve; as a rule, active = well fitted curve in the direction sought with a large enough effect; inconclusive = small, poorly fitted or top-dose-only effect, or another doubt; inactive = no such curve, though single readings can be large; an effect the other way counts as inactive or inconclusive. Unless noted, % is set by controls: 0 for no effect and ±100 for the full control effect.

SMILES	HT1080NT lethal	TDP1 cell CPT	HT1080 IDH1KD tx	TDP1 cell noCPT	IL1B secr inh
Cc1cc(CNC(=O)c2cc(COc3ccc(F)c(F)c3)on2)nn1C	-1.6%	14.6µM*	-0.5%	?	7.2
CCC(C)CCN1C(Nc2ccccc2)=NC[C@@H]1C (stereo partly specified)	0.3%	?	8.0%	11.6µM*	4.7
COc1ccc(NS(=O)(=O)c2ccc(OCC(=O)N3CCOCC3)cc2)cc1Cl	-2.1%	?	-12.3%	?	13.6
CC1(C)CC(=O)C=C(c2n[nH]nc2-c2ccccc2)C1	1.3%	-6.5%	10.9%	-26.9%	15.1
CCC1CSC(Nc2ccc(C(=O)/C=C/c3ccc(Br)cc3)cc2)=N1 (stereo unspecified)	?	?	18.4µM*	?	-92.9*
O=c1[nH]c(=O)n(Cc2ccccc2)c2nc(-c3ccc(Oc4ccc(F)cc4)c([N+](=O)[O-])c3)n(CCO)c12	20.6µM*	16.4µM*	?	18.4µM*	-23.1
N[C@H](C(=O)O)[C@H]1C[C@H]1C(=O)O	.	-26.1%	.	-25.9%	.
Oc1c(C(c2ccccn2)N2CCCCC2)cc(Cl)c2cccnc12 (stereo unspecified)	14.6µM*	18.4µM*	16.4µM*	10.3µM*	78.8
COc1ccc(N2CCN(C(=O)c3ccc4c(c3)CC(c3ccccc3)OC4=O)CC2)cc1 (stereo unspecified)	-26.9%	?	-20.3%	20.6µM*	-11.0
COc1cccc(-n2c(CN3CCN(c4ccccc4)CC3)nc3ccc([N+](=O)[O-])cc3c2=O)c1	-1.7%	-20.8%	-0.2%	-23.2%	31.5
O=C(COc1ccccc1[N+](=O)[O-])Nc1cccc(Cl)c1N1CCOCC1	-13.6%	16.4µM*	?	14.6µM*	13.9
Cn1cnc([N+](=O)[O-])c1Sc1ncnc2nc[nH]c12	4.11µM*	?	4.11µM*	?	-29.8
N#C/C(=C(/O)c1cc2ccccc2o1)c1nc2ccccc2s1	-0.1%	?	6.2%	13µM*	0.0
COC(=O)C1=C(C)N(CC2CC2)C(=NCc2cccc(Cl)c2)N[C@H]1c1ccccc1	-8.1%	16.4µM*	-25.8%	?	-61.7*
CC(=O)OCC1OC(n2cnc3c(=O)[nH]cnc32)C(OC(C)=O)C1OC(C)=O (stereo unspecified)	.	0.9%	.	8.0%	.
COc1ccc(S(=O)(=O)N(C)c2ccc(C(=O)N3CCN(c4ccccc4)CC3)cc2)cc1OC	-6.3%	14.6µM*	-20.8%	16.4µM*	-25.6
C=CCC(COCc1ccccc1)NS(=O)(=O)c1ccccc1Br (stereo unspecified)	7.8%	?	3.3%	?	-8.9
COc1ccccc1NS(=O)(=O)c1cc(C(=O)N2CCCC2)ccc1F	1.0%	14.5%	-6.6%	-1.2%	14.0
Cc1nnc(SCC(=O)Nc2ccccc2)[nH]c1=O	-2.6%	-0.6%	10.4%	-9.7%	-6.0
COc1ccccc1NC(=O)C/C(C)=N/NC(=O)c1ccccn1	3.2%	-1.7%	2.0%	-15.4%	-11.0
Cc1cc(C)c2sc(N(CCN(C)C)C(=O)c3c(F)cccc3F)nc2c1	-14.4%	-29.0%	?	?	-71.1*
CCc1cccc2c(C(=S)N3CCOCC3)c[nH]c12	10.5%	0.8%	23.3%	-11.3%	-18.9
CCOc1ccc(-c2nc(Cn3c(=O)cc(C)c4c(C)nn(-c5ccc(C)cc5)c43)c(C)o2)cc1	.	-17.3%	.	0.8%	.
CCN(CC)CCCN=C1N[C@@H](c2cccc(F)c2)C(C(=O)OC)=C(C)N1Cc1ccccc1	?	?	?	?	-5.0
COc1ccc(NC(=O)C2CCC2)cc1S(=O)(=O)N1CCOCC1	7.4%[9.24 µM]	-7.3%	1.5%	1.9%	-3.0
O=C(CCN1C(=O)C2C3C=CC(C3)C2C1=O)N1CCN(c2cccc(Cl)c2)CC1 (stereo unspecified)	-3.1%	16.4µM*	-2.2%	16.4µM*	-1.4
Cc1ccc(NS(=O)(=O)c2ccc(C)c(NC(=O)c3ccc(S(=O)(=O)N4CCCCCC4)cc3)c2)c(C)c1	-2.9%	18.4µM*	-10.8%	10.3µM*	8.0
O=C1C=CC(=O)N1c1ccccc1N1C(=O)C=CC1=O	6.51µM*	0.92µM*	5.8µM*	0.581µM*	-97.8*
